Measured values reported in PubChem BioAssay (NCATS).
“And” between values parts separate entries of the source, which are not always exact repeats. Equal values may be shown once. A structure can be active in one record and inactive in another. The source made the active and inactive calls. A call without a number means that no potency is given here. Calls follow the shape of the dose curve; as a rule, active = well fitted inhibition curve with a large enough effect; inconclusive = small, poorly fitted or top-dose-only effect; inactive = no such curve, though single readings can be large or run the other way.
Potency is read from the fitted curve at half-maximal effect.

Assay: qHTS assay for measurement of the activity of small molecule inhibitors on Zika virus induced Caspase-3 activity in human astrocytoma cells (AID 1224859)
Details: SNB-19 ZIKV-induced caspase-3/7, luminescence, 6 h; series mostly up to 45.7 µM
Excerpt: National Center for Advancing Translational Sciences [NCATS]
Johns Hopkins University School of Medicine
Increase in the Caspase-3 activity indicates an activation of apoptosis cell death pathway caused by Zika virus infection in certain types of neuronal cells including human neural progenitor cells (hNPCs), astrocytes, and astrocytoma cell line (SNB-19). This cell-based caspase-3 activity assay measures the increased caspase-3 activity in the astrocytoma cell line (SNB-19) after a 6-hour Zika virus infection with a luminescence readout. A decrease in the luminescence signal in this assay by small molecule treatment indicates an inhibitory effect of that small molecule on the Zika virus induced caspase-3 activity that may correlate with its effect on reduction of Zika virus caused cell death.
The medium for SNB-19 cells is composed of RPMI 1640 (ATCC, Cat.# 30-2001), 10% fetal bovine serum (FBS) (GE healthcare Life Sciences, Cat.# SH30071.03), and 1% Pen/Strep (Gibco, Cat.# 15140-122). A Caspase-Glo 3/7 assay kit (catalog number G8092; Promega, Madison, WI) was used to detect caspase-3 activity induced by Zika virus infection in human cells. The reagent mixture was reconstituted as described in the protocol from the manufacturer. Polystyrene tissue culture treated and PDL coated white plates were obtained from Greiner Bio-One (Monroe, NC). Cells were seeded in 384- or 1536-well assay plates and cultured at 37 C with 5% CO2 for 16 to 20 hours. The typical cell seeding density in the 1536-well plate assay is 250 cells/well in 3ul medium for SNB-19 cells in tissue culture treated plates. Compounds were added to cells and incubated for one hour before addition of ZIKV solution to cells (2 FFU/cell). After incubation at 37 C with 5% CO2 for 6 hours, the reagent mixture of Caspase-Glo 3/7 assay kit was added to each well, followed by incubation at room temperature for 30 minutes. The luminescence intensity of the assay plates was measured using a ViewLux plate reader (PerkinElmer). Data were normalized by using the cell-containing wells without ZIKV as a negative control (0% induction of caspase 3/7 activity) and wells containing ZIKV infected cells (Caspase-3 activity induced) as a positive control (100% induction of caspase 3 activity). The percentage inhibitions of the increased Caspase-3 activity by small molecule inhibitors were then calculated.
In the case of `Nc1ccn([C@@H]2O[C@H](CO)[C@@H](O)C2O)c(=O)n1` (stereo not given in full), the Potency is reported as “inactive”.
For `CCC1=C(C)CN(C(=O)NCCc2ccc(S(=O)(=O)NC(=O)NC3CCC(C)CC3)cc2)C1=O` (stereo not given), the Potency was “inactive”.
In the case of `C[C@@H](c1ncncc1F)[C@](O)(Cn1cncn1)c1ccc(F)cc1F`, the Potency is reported as “inactive”.
In the case of `CCOc1cc(CC(=O)N[C@@H](CC(C)C)c2ccccc2N2CCCCC2)ccc1C(=O)O`, the Potency is reported as “inactive”.
With `Cc1nccn1CC1CCc2c(c3ccccc3n2C)C1=O` (stereo not given) the Potency was “inactive”.
With `Cc1cc(=O)oc2cc(O)ccc12` the Potency was “inactive”.
In the case of `CS(=O)(=O)OCCCCOS(C)(=O)=O`, the Potency is reported as “inactive”.
With `O=C1CCc2ccc(OCCCCN3CCN(c4cccc(Cl)c4Cl)CC3)cc2N1` the Potency was “inactive”.
With `CCCCN(CCCC)CCC(O)c1cc2c(Cl)cc(Cl)cc2c2cc(C(F)(F)F)ccc12` (stereo not given) the Potency was “inactive”.
With `Cc1nc(-c2ccc(OCC(C)C)c(C#N)c2)sc1C(=O)O` the Potency was 4.18 µM (active).
In the case of `O=C(NOCC1CC1)c1ccc(F)c(F)c1Nc1ccc(I)cc1Cl`, the Potency is reported as “inactive”.
With `CC1(C)NC(=O)N(c2ccc([N+](=O)[O-])c(C(F)(F)F)c2)C1=O` the Potency was “inactive”.
With `Cc1cc2c(s1)Nc1ccccc1N=C2N1CCN(C)CC1` the Potency was “inactive”.
In the case of `Cc1nc2n(c(=O)c1CCN1CCC(c3noc4cc(F)ccc34)CC1)CCCC2`, the Potency is reported as “inactive”.
In the case of `CN(c1nccc(=O)[nH]1)C1CCN(c2nc3ccccc3n2Cc2ccc(F)cc2)CC1`, the Potency is reported as “inactive”.
With `Cc1cc(Cl)ccc1OCCCC(=O)NO` the Potency was “inactive”.
In the case of `CC(C)c1ccc2oc3nc(N)c(C(=O)O)cc3c(=O)c2c1`, the Potency is reported as 1.32 µM (active) and inactive.
With `CC(=O)NC[C@H]1CN(c2ccc(N3CCOCC3)c(F)c2)C(=O)O1` the Potency was “inactive”.
For `O=c1c(O)c(-c2ccc(O)cc2O)oc2cc(O)cc(O)c12`, the Potency was “inactive”.
With `CCCCCCCCCCCCCCCCCCCCCCO` the Potency was “inactive”.
In the case of `COc1ccc(C2(C#N)CCC(C(=O)O)CC2)cc1OC1CCCC1` (stereo not given), the Potency is reported as “inactive”.
In the case of `CCOC(=O)C1=C(O)C(=O)N(Cc2ccccc2)C1`, the Potency is reported as “inactive”.
For `O=C(c1ccccc1)c1ccc2n1CCC2C(=O)O` (stereo not given), the Potency was 16.6 µM (active).
With `CC(C)c1nc(CN(C)C(=O)N[C@H](C(=O)N[C@@H](Cc2ccccc2)C[C@H](O)[C@H](Cc2ccccc2)NC(=O)OCc2cncs2)C(C)C)cs1` the Potency was “inactive”.
For `Cn1c(NCCN(CCO)CCCc2ccc([N+](=O)[O-])cc2)cc(=O)n(C)c1=O`, the Potency was “inactive”.
For `CCCCCCCCOc1ccccc1C(=O)Nc1ccc(C(=O)OCC[N+](C)(CC)CC)cc1`, the Potency was “inactive”.
For `CCCOc1ccc2nc(NC(=O)OC)[nH]c2c1`, the Potency was “inactive”.
For `Nc1cccc2c1CN(C1CCC(=O)NC1=O)C2=O` (stereo not given), the Potency was “inactive”.
With `Cc1cccc(C#Cc2ccccc2)n1` the Potency was “inactive and 3.98 µM (active)”.
In the case of `O=C1c2ccccc2-c2n[nH]c3cccc1c23`, the Potency is reported as “inactive”.
In the case of `O=C(CS(=O)Cc1ccco1)NCC=CCOc1cc(CN2CCCCC2)ccn1` (stereo not given), the Potency is reported as “inactive”.
For `O=c1ccc2ccc(O)c(O)c2o1`, the Potency was “inactive”.
With `Oc1ccc2ccccc2c1SSc1c(O)ccc2ccccc12` the Potency was “inactive”.
With `Cc1ccc(S(=O)(=O)NC(=O)NN2CC3CCCC3C2)cc1` (stereo not given) the Potency was “inactive”.
For `NC(=O)Cc1cccc(C(=O)c2ccccc2)c1N`, the Potency was “inactive”.
For `Cc1ccc(C(=O)c2cc(O)c(O)c([N+](=O)[O-])c2)cc1`, the Potency was “inactive”.
With `O=C(O)c1cc(=O)c2c(OCC(O)COc3cccc4oc(C(=O)O)cc(=O)c34)cccc2o1` the Potency was “inactive”.
For `C[C@H](Cc1ccc(O)c(O)c1)[C@@H](C)Cc1ccc(O)c(O)c1`, the Potency was “inactive”.
For `NNc1nncc2ccccc12`, the Potency was “inactive”.
In the case of `C[C@@H](N)C1CCC(C(=O)Nc2ccncc2)CC1` (stereo not given in full), the Potency is reported as “inactive”.
